# Reference: PubChem BioAssay AID2685 (National Center for Advancing Translational Sciences (NCATS), 2010)
# The campaign covered roughly 320,000 compounds. About 2,100 (0.66%) were called active. Inconclusive results (about 53%) are left out. Calls come from the whole dose curve; as a rule, active = well fitted inhibition curve with a large enough effect in the signal ratio, with a control signal flat (not every such curve was filed as active); inconclusive = small, poorly fitted or top-dose-only effect, or effect the other way, or a change in a side signal; inactive = flat fitted curve, though single readings scatter; the % refers to the signal ratio. Many of the other results were omitted from the sample, so actives are more common in it than they were.
# Assay: qHTS Assay for Lipid Storage Modulators in Drosophila S3 Cells;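 for cell number change: cells counted by Cell Tracker Red CMTPX staining in the red channel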; for lipid storage change, negative = inhibition: % is set by controls: 0 for no effect and ±100 for the full control effect
# Conditions: BODIPY lipid droplet fluorescence, 18-24 h, cells fed with added oleic acid; cell number change: measured here: cell count max response; series mostly up to 46.1 µM; lipid storage change, negative = inhibition: at the top concentration
# How it was run: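 Drosophila S3 cells loaded with oleic acid (400 uM, as added) and compounds at several concentrations; lipid droplets imaged by 488-nm laser-scanning cytometry, 500–530 nm intensity and object ratio to cell channel. Percent activity normalized to 20 uM Triacsin C.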
# Potency is the fitted concentration of half-maximal effect.
SMILES,"lipid storage change, negative = inhibition",cell number change,outcome,Potency
O=C(CN(Cc1ccc(F)cc1)S(=O)(=O)c1ccccc1)N1CCCCC1,15.8% (inactive),-14.4%,–,–
CC(C)(Oc1ccc(CCNC(=O)c2ccc(-c3ccccc3)o2)cc1)C(=O)O,-18.4% (inactive),7.48%,–,–
CCOC(=O)C1(C)NC(c2cccc(C)c2)C2C(=O)N(c3ccccc3)C(=O)C21 (stereo unspecified),7.92% (inactive),1.72%,–,–
CC(C)c1nc2sc3c(=O)[nH]c(=S)[nH]c3c2c2c1CCC2,–,5.1%,–,20.6 µM (active)
C=CCN(Cc1cn(C)nc1-c1cccc(Cl)c1)C1CCS(=O)(=O)C1 (stereo unspecified),7.59% (inactive),-4.76%,–,–
O=C(O)c1cccc(-c2ccc(/C=C3/SC(=Nc4ccccc4)N(Cc4cccnc4)C3=O)o2)c1,6.57% (inactive),-5.87%,–,–
Cc1ccc(NC(=O)COC(=O)c2ccc(C)c(S(=O)(=O)N3CCOCC3)c2)cc1,1.82% (inactive),6.4%,–,–
Cc1ccc(CN2CCN(Cc3c[nH]c4ccccc34)CC2CCO)o1 (stereo unspecified),-12.5% (inactive),12.4%,–,–
COc1ccc2nc(NC(=O)CCN3C(=S)NC(C)(C)CC3C)sc2c1 (stereo unspecified),1.37% (inactive),–,–,–
NNC(=O)CNC(=O)c1cccc(Br)c1,–,–,inactive,–
COc1ccc(N(C)S(=O)(=O)c2cccc(C(=O)NCC(c3ccco3)N3CCCC3)c2)cc1 (stereo unspecified),13.3% (inactive),8.75%,–,–
CCCOc1cccc(C(=O)N(Cc2ccco2)C2CCS(=O)(=O)C2)c1 (stereo unspecified),0.108% (inactive),-9.39%,–,–
O=C1C(=O)N(CCN2CCOCC2)C(c2cccnc2)/C1=C(/O)c1ccccc1 (stereo unspecified),16.1% (inactive),0.678%,–,–
O=C(CSc1ccccc1)Nc1nnc(COc2ccc(Cl)cc2)s1,–,-4.77%,–,9.2 µM (active)
O=C(Nc1sc2c(c1C(=O)O)CCCCC2)c1ccccc1F,-22.6% (inactive),-1.56%,–,–
O=C(Nc1ccc(Cl)c(S(=O)(=O)N2CCCCC2)c1)c1ccco1,–,11.9%,–,0.291 µM (active)
CCOC(=O)CS(=O)(=O)c1ccccc1,-0.796% (inactive),1.52%,–,–
O=C(CN1CCc2ccccc21)NC(=O)NCc1ccccc1,–,–,inactive,–
CCOC(=O)c1[nH]c2ccc(Cl)cc2c1NC(=O)c1nonc1C,-7.98% (inactive),-14.5%,–,–
O=C(c1sc(N2CCOCC2)nc1-c1ccccc1)N1CCCCC1,3.96% (inactive),3.25%,–,–
N#C/C(=C/c1ccc(-c2ccccc2)o1)c1nc(-c2cccs2)cs1,–,20.9%,–,5.8 µM (active)
O=C(CC1C(=O)NC2CCCCC2N1C(=O)c1ccc(F)cc1)Nc1ccccc1 (stereo unspecified),–,18%,–,29.1 µM (active)
CCCCNc1c(-c2cccc(SC3CCCCC3)c2)nc2ccc(Cl)cn12,2.09% (inactive),5.29%,–,–
CCc1nc2scc(-c3cccs3)c2c(=O)o1,–,9.87%,inactive,–

SMILES,"lipid storage change, negative = inhibition",cell number change,outcome,Potency
COc1ccc(Oc2cccc(Cl)c2CNC(=O)CCCC(=O)O)cc1,19% (inactive),-4.23%,–,–
Cc1ccc(Cc2cnc(NC(=O)/C(C#N)=C/c3ccc(-c4ccccc4[N+](=O)[O-])o3)s2)cc1,11.5% (inactive),-16%,–,–
Cc1ccccc1NC(=O)c1onc2c1CCCC2,–,–,–,25.9 µM (active)
CC1(C(=O)OCc2cc(=O)n3cc(Br)ccc3n2)CC1(Cl)Cl (stereo unspecified),28.5% (inactive),20.1%,–,–
COc1ccc(Br)cc1/C=N/n1c(C)nc2ccccc2c1=O,–,-4.17%,–,3.66 µM (active)
CCC(C)(C)NC(=O)CN(C(=O)C(=O)Nc1ccc2c(c1)OCCO2)C1CC1,–,-1.67%,–,1.16 µM (active)
COCC(C)NC(=O)CCc1nnc(C2(c3ccc(Cl)cc3)CCC2)o1 (stereo unspecified),–,7.22%,inactive,–
CCCOc1ccc(/C=C/C(=O)N2CCN(c3ccccn3)CC2)cc1,19.3% (inactive),-20.8%,–,–
O=C(NCCNC(=O)c1ccccc1O)c1ccccc1O,–,-28.8%,–,9.2 µM (active)
CCOC(=O)[C@@H]1[C@H]2COc3ccccc3[C@H]2N2C(=O)N(c3ccc(Cl)cc3)C(=O)[C@]12C,17.4% (inactive),10.8%,–,–
CC(C)[C@H](NC(=O)NCc1ccc(Cl)cc1)C(=O)O,–,–,inactive,–
COCC(=O)N1CCC(Oc2ccc(C(=O)NCc3cnc(C)cn3)cc2)CC1,0.0981% (inactive),0.0828%,–,–
CCN(CC)S(=O)(=O)c1cc(C(=O)n2cccn2)c(Cl)cc1Cl,–,-0.259%,–,4.61 µM (active)
Cc1cc(C)c(S(=O)(=O)NCCCn2ccnc2)cc1C,–,4.74%,inactive,–
CCCCN(C(=O)c1ccccc1OCc1ccc(F)cc1)c1c(N)n(CCC)c(=O)[nH]c1=O,–,-14.3%,inactive,–
CC(=O)N(C)c1ccc(NC(=O)c2ccco2)cc1,-5.89% (inactive),-3.91%,–,–
CC(C)(C)c1ccc(C(=O)OCC(=O)NC2CC2)cc1,–,–,inactive,–
CC1CCCN(CCC(=O)c2ccc(Br)cc2)C1 (stereo unspecified),4.51% (inactive),-9.39%,–,–
CCOc1ccccc1CN1CCNC(=O)C1CC(=O)NCCN1CCOC1=O (stereo unspecified),–,19.4%,–,2.31 µM (active)
Cc1cc(C)n2ncc(C(=O)O)c2n1,16.6% (inactive),12.3%,–,–
CCC(CC)C(=O)NCCc1ccc(F)cc1,–,0.621%,–,25.9 µM (active)
CC(C(=O)NC1CCCCC1)N1C(=O)C2C3C=CC(C3)C2C1=O (stereo unspecified),–,-1.76%,–,1.84 µM (active)
Cc1cc(C)c(-c2cc(C(=O)Nc3cc(C)ccc3C)[nH]n2)c(O)c1,-1.74% (inactive),2.08%,–,–
Cc1cc(SCC(=O)Nc2ncc(Cl)cc2Cl)nc2ccccc12,–,19.1%,inactive,–

SMILES,"lipid storage change, negative = inhibition",cell number change,outcome,Potency
CN(CCOc1ccc(F)cc1)Cc1ccccc1,11.2% (inactive),11.7%,–,–
Cc1cccn2c(=O)c3cc(C(=O)NCCCN4CCCC4=O)n(C)c3nc12,–,–,inactive,–
Cc1cccc(CS(=O)(=O)c2ncc(Cl)c(C(=O)NCc3ccc4c(c3)OCO4)n2)c1,–,–,–,6.51 µM (active)
CC(=O)Nc1ccc(NC(=O)Nc2cc(C)cc(C)c2)cc1,-8.79% (inactive),7.61%,–,–
O=C(NCCCN1CCOCC1)c1sc2cc(Cl)ccc2c1Cl,28.1% (inactive),0.814%,–,–
COc1ccc(NC(=O)C(c2ccc(OC)cc2)N(C)C(=O)Cc2cccs2)cc1 (stereo unspecified),–,9.03%,inactive,–
CCOc1ccccc1N1C(=O)c2ccc(C(=O)O)cc2C1=O,–,-1.3%,–,4.61 µM (active)
Cc1cccc(NC(=O)CSc2nc3ccccc3nc2N2CC(C)OC(C)C2)c1 (stereo unspecified),–,8.93%,inactive,–
O=C(NC1CCCCCC1)C1CCN(S(=O)(=O)c2ccc(F)cc2)CC1,9.96% (inactive),-1.11%,–,–
COc1ccc(OC)c(NC(=O)c2cc3n(n2)C(C(F)(F)F)CC(c2ccc4c(c2)OCO4)N3)c1 (stereo unspecified),-0.757% (inactive),16.6%,–,–
Cc1ccc(C(NC(=O)N2CC(C)OC(C)C2)C(Cl)Cl)cc1F (stereo unspecified),-10.8% (inactive),-1.54%,–,–
COc1ccc(C(=O)COC(=O)CNC(=O)c2ccc(OC)cc2)cc1,8.54% (inactive),–,–,–
CN1CCN(C(=O)c2ccc(Oc3ccc([N+](=O)[O-])cc3)cc2)CC1,–,–,inactive,–
COC(=O)c1ccc2c(=O)n(-c3ccccc3)c(=S)[nH]c2c1,11.6% (inactive),5.89%,–,–
O=[N+]([O-])c1cc(N=Nc2ccc3ccccc3c2)ccc1O,23.5% (inactive),-8.5%,–,–
COC(=O)c1sc(NC(=O)C2c3ccccc3Oc3ccccc32)c(C(=O)OC)c1C,-0.563% (inactive),5.22%,–,–
O=C(NCCCn1ccnc1)Nc1ccc(Cl)cc1,1.02% (inactive),-5.93%,–,–
O=C(NNc1nc2c(F)cc(F)cc2s1)c1ccccc1,21.3% [at 9.22 µM] (inactive),6.06%,–,–
S=c1[nH]nc(-c2cccs2)n1/N=C/c1cn(-c2ccccc2)nc1-c1ccccc1,-0.402% (inactive),-2.97%,–,–
CCOC(=O)c1ccc(NC(=S)N2CCCC(C)C2)cc1 (stereo unspecified),-12.9% (inactive),4.19%,–,–
Cc1nc2ccccc2n1Cc1ccccc1,-4.71% (inactive),-17%,–,–
COc1ccc(-n2c(-c3cccc(C)c3[N+](=O)[O-])n[nH]c2=S)cc1,-20.3% (inactive),2.37%,–,–
O=S(=O)(NC1CCN(Cc2ccccc2)CC1)c1ccc(Cl)cc1,0.306% (inactive),-5.28%,–,–
Oc1cccc(CCC2CCCCN2Cc2cn[nH]c2-c2ccc3c(c2)OCO3)c1 (stereo unspecified),–,7.37%,inactive,–

SMILES,"lipid storage change, negative = inhibition",cell number change,outcome,Potency
CCOC(=O)C1CCN(CC(O)COCc2ccc3c(c2)OCO3)CC1 (stereo unspecified),–,–,inactive,–
CC(NC(=O)CN(C1CCCCC1)S(C)(=O)=O)c1ccccc1 (stereo unspecified),-21.2% (inactive),-4.99%,–,–
OCCC1CN(Cc2cc3c(cc2Cl)OCO3)CCN1C1CCCCC1 (stereo unspecified),18% (inactive),2.14%,–,–
CC1CCCC(C)N1C(=O)CSc1nnc(NC(=O)c2cccs2)s1 (stereo unspecified),13% (inactive),3.67%,–,–
Cc1ccccc1S(=O)(=O)Nc1cccnc1,4.78% (inactive),1.91%,–,–
CS/C(=N/S(=O)(=O)c1ccc(C)cc1)c1ccccc1,19.1% (inactive),-26.1%,–,–
CN(C)CCCNCCCNC(=O)c1ccncc1,-3.34% (inactive),10.5%,–,–
CS(=O)(=O)N1CCC(C(=O)N2CCN(c3ccccc3F)CC2)CC1,-2.62% (inactive),9.98%,–,–
CCOC(=O)Cc1csc(NC(=S)NC(=O)c2ccc(F)cc2)n1,–,-14.9%,–,10.3 µM (active)
N#CC(C(=O)O)=C1CCCC1,–,-10.5%,–,23.1 µM (active)
CN1/C(=C\C(=O)c2cccs2)Sc2ccccc21,24.2% (inactive),18.5%,–,–
O=C(Nc1nc(-c2cccs2)cs1)c1ccc([N+](=O)[O-])o1,–,-9.47%,–,2.06 µM (active)
COc1ccc2[nH]cc(CCNC(=O)C3CCCCC3)c2c1,-9.93% (inactive),-11.3%,–,–
COc1cc(CNC2CCCCCCC2)cc(Cl)c1OCC(N)=O,-14.6% (inactive),6.3%,–,–
Cc1cc(C)n(-c2cc(N3CCOCC3)ncn2)n1,9.99% (inactive),-1.49%,–,–
COc1ccc(C2/C(=C(\O)c3ccc(OC)c(Cl)c3)C(=O)C(=O)N2CCN(C)C)cc1 (stereo unspecified),-3.93% (inactive),7.61%,–,–
COc1ccc(NC(=O)N2CCCC(C(=O)Nc3ccccc3OC)C2)cc1 (stereo unspecified),28.8% (inactive),0.427%,–,–
Cc1ccc(C2=NC3(CCCC3)NC2=S)cc1,6.56% [at 9.22 µM] (inactive),8.14%,–,–
Cc1cc2c(cc(C(=O)OC(C(=O)NC3CCCCC3)C(C)C)n2C)o1 (stereo unspecified),–,-21.3%,–,1.46 µM (active)
CSc1nnc(C)c(=O)n1COC(=O)COc1ccc(F)cc1,–,–,inactive,–
COc1ccccc1OCC(=O)Nc1ccc(Cl)cc1,-1.36% (inactive),-13.6%,–,–
O=C(CC(=O)NN=C1CCCC1)NCCc1ccccc1,-9.12% (inactive),12%,–,–
